Source: PubChem BioAssay (several laboratories)
HIF-2a inh: inhibitors of HIF-2a. 786-0 RCC cells HIF-2a reporter, luciferase luminescence, overnight. inhibition, % at 18.8 µM. 360,000 tested, 0.72% active. AID 624352;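 active = inhibition of the luminescence signal of 40% or more relative to plate controls, in a single-dose primary screen at 18.75 µM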
LGR2 antag: inhibitors of bursicon-induced Drosophila LGR2 receptor cAMP signaling; 380,000 tested, 0.35% active; inhibition, % at 9.99 µM; HEK293 LGR2, CRE-luciferase, bursicon-stimulated, 4 h;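 active = drop in luminescence signal, shown as inhibition above about 50% in the replicate tests, limit read from the data, passing the limit was not always enough; inconclusive = probably only some replicates passing the limit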;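 also: agonist challenge used bursicon conditioned medium at about half maximal strength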
TWEAK-Fn14 inh: blocks TWEAK-Fn14 interaction in a reporter cell assay; TWEAK-stimulated Fn14 reporter cells, luciferase luminescence, 8 h; inhibition, % at 10 µM; 360,000 tested, 2% active; in the data active = inhibition above about 50%
iPSC survival up: increases survival of single human iPS cells; survival enhancement, % at 20 µM; hiPSC single-cell survival, ATPlite luminescence; 100% = ROCK inhibitor wells, 0% = DMSO; 360,000 tested, 0.044% active; in the data active = survival enhancement above about 18%;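 also: cells exposed to compounds for 16 hours before the ATP read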
CF NFkB inh: cystic fibrosis NF-kB activation inhibition; KKLEB NF-kB-GFP reporter, PAF-induced, GFP fluorescence overnight; inhibition, % at 5 µM; 360,000 tested, 0.86% active;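 active = at least 50% inhibition at 5 µM, scaled per plate between neutral and stimulator controls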;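 also: PAF is a Pseudomonas aeruginosa culture filtrate used as stimulus; plate controls were PAF-stimulated DMSO wells for no effect and unstimulated DMSO wells for full effect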
KKLEB tox: reduces viability of KKLEB cystic fibrosis airway cells | KKLEB CF airway cells viability, ATPlite luminescence, overnight; stronger effect = lower value; cells stimulated with P. aeruginosa culture filtrate | activity change (cytotoxicity), % at 5 µM | 360,000 tested, 0.36% active | AID 602141;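 active = corrected activity change at or below -50% at 5 µM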
Mdm2 MdmX conf: Mdm2/MdmX (human) interaction inhibition, confirmed; shares compounds with HIF-2a inh; SaOS-2 split-luciferase Mdm2/MdmX complementation, luminescence; inhibition, % at 8 µM; 740 tested, 99% active;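 active = mean inhibition of the luminescence signal across two replicates at or above 26 percent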
Target sequence (O15151 whole entry, looked up): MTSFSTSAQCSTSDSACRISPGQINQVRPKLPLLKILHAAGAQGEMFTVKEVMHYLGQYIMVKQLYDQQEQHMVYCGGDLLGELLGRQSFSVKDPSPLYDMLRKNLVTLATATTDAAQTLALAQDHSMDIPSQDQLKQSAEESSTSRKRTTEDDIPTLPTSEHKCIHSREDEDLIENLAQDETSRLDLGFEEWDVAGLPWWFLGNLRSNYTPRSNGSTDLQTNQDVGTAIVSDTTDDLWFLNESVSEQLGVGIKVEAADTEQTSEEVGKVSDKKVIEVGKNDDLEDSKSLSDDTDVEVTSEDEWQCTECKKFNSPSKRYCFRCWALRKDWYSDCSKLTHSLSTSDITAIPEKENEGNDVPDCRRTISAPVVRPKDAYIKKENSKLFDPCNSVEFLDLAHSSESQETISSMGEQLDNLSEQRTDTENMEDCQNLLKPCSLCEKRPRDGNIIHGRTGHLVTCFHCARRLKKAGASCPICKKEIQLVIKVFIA
Target sequence (Q00987 whole entry, looked up): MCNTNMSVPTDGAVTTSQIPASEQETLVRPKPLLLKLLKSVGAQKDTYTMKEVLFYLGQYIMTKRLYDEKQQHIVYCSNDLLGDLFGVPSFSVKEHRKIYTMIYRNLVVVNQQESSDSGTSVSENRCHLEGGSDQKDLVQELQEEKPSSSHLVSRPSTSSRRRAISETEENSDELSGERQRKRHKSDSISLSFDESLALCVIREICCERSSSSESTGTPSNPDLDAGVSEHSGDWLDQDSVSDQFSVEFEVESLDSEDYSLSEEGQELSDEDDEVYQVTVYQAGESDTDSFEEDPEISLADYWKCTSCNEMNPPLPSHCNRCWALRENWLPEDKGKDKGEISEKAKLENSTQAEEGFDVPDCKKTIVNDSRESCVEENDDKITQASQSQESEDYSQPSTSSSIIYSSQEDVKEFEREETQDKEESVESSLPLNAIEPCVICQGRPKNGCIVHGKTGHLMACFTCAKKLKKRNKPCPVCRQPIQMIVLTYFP
HIF-2a conf: HIF-2a inhibition, single concentration confirmation. 786-0 RCC cells, HIF-2a luciferase reporter luminescence, overnight. shares compounds with HIF-2a inh. 1,800 tested, 56% active. inhibition, % at 18.8 µM. AID 651580;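 active = mean inhibition across four replicates of at least 40 percent at the single tested concentration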
HIF-1a counter: counter-screen for HIF-2a inhibitors: HIF-1a inhibition in MiaPaCa-2 cells; shares compounds with HIF-2a inh; 1,800 tested, 72% active; AID 651589; inhibition, % at 18.8 µM; MiaPaCa-2 HIF-1a luciferase reporter, desferoxamine, overnight;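 active = mean inhibition of the reporter signal across four replicates at the single tested dose of 50% or more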
An asterisk follows results filed as active. Shown are actives, neighbours in structure and some others; about 2.3% of the full set was active somewhere.

For COc1ccc(Br)cc1/C=C/C(=O)c1ccc(NC(C)=O)cc1 the results were HIF-2a inh 85*, LGR2 antag 95*, TWEAK-Fn14 inh 84*, iPSC survival up 3, CF NFkB inh 42, KKLEB tox 17, HIF-2a conf 64* and HIF-1a counter 106*.
`COc1ccc(C(=O)N/N=C/C(=O)c2ccccc2)cc1` gave HIF-2a inh -284, LGR2 antag -45, TWEAK-Fn14 inh 19, iPSC survival up 0, CF NFkB inh 14 and KKLEB tox -10.
Screening C[C@@H]1CCCCO[C@H](CN(C)C(=O)Nc2ccc(F)cc2)[C@@H](C)CN([C@@H](C)CO)C(=O)c2cc(NC(=O)CCCN(C)C)ccc2O1 returned LGR2 antag -2.
`Cc1ccc(-c2cc(C(=O)N3CC(C)CC(C)C3)c3ccccc3n2)o1` (stereo not drawn) gave HIF-2a inh 44*, LGR2 antag 17, TWEAK-Fn14 inh -3, iPSC survival up 0, CF NFkB inh 4, KKLEB tox 0, HIF-2a conf -41 and HIF-1a counter 29.
Screening CCOC(=O)C1CCN(C(=O)c2cc3c(ccc4ccccc43)o2)CC1 returned HIF-2a inh -182, LGR2 antag -129, TWEAK-Fn14 inh -28, iPSC survival up 0, CF NFkB inh 11 and KKLEB tox 4.
COc1cccc(/C=C/C(=O)c2ccc3c(c2)OCO3)c1OC was read as HIF-2a inh -198, LGR2 antag -32, TWEAK-Fn14 inh -13, iPSC survival up -6, CF NFkB inh 6 and KKLEB tox -16.
`CC(C)C#Cc1cnc2c(c1)C(=O)N([C@@H](C)CO)C[C@@H](C)[C@H](CN(C)C(=O)c1ccccc1F)O2` gave LGR2 antag -8.
Screening O=S(=O)(C/C(=C/CO)S(=O)(=O)c1ccccc1)c1ccccc1 returned HIF-2a inh 87*, TWEAK-Fn14 inh 66*, iPSC survival up -4, CF NFkB inh 99*, KKLEB tox -26, Mdm2 MdmX conf 102*, HIF-2a conf 98* and HIF-1a counter 105*.
`C[C@H](CO)N1C[C@H](C)[C@@H](CN(C)Cc2ccc3c(c2)OCO3)Oc2ccc(NS(C)(=O)=O)cc2CC1=O` gave LGR2 antag -3.
Screening C[n+]1c(-c2ccccc2)cc2c(=Cc3ccccc3)c3ccccc3n21 returned HIF-2a inh 61*, LGR2 antag inconclusive, TWEAK-Fn14 inh 74*, iPSC survival up -2, CF NFkB inh 46, KKLEB tox -29, HIF-2a conf 93* and HIF-1a counter 104*.
For NC1=NC[C@@H](CC2CCCCC2)N1CCc1cc(C(F)(F)F)cc(C(F)(F)F)c1 the results were HIF-2a inh -27, TWEAK-Fn14 inh 3, iPSC survival up -4, CF NFkB inh 15, KKLEB tox 4 and Mdm2 MdmX conf 103*.
`COc1ccc(NC(=O)Nc2cccc3c2O[C@@H](CN(C)Cc2ccc(Cl)c(Cl)c2)[C@@H](C)CN([C@@H](C)CO)C3=O)cc1` gave LGR2 antag 5.
Screening O=S(=O)(/N=C(\Sc1ccccc1)c1ccccc1)c1ccc(Cl)cc1 returned HIF-2a inh -8, LGR2 antag 4, TWEAK-Fn14 inh -1, iPSC survival up 3, CF NFkB inh 15 and KKLEB tox 17.
CS(=O)(=O)N1CCN(c2ccc(NC(=O)c3ccc([N+](=O)[O-])o3)cc2)CC1 was read as HIF-2a inh 79*, LGR2 antag 10, TWEAK-Fn14 inh 1, iPSC survival up -4, CF NFkB inh 84*, KKLEB tox -65*, HIF-2a conf 10 and HIF-1a counter 57*.
For Cc1c(/C(O)=C2/C(=O)C(=O)N(CCN3CCOCC3)C2c2ccccn2)cnn1-c1ccccc1 (stereo not drawn) the results were HIF-2a inh 73*, LGR2 antag 80*, TWEAK-Fn14 inh 92*, iPSC survival up 0, CF NFkB inh -1, KKLEB tox -3, HIF-2a conf 40* and HIF-1a counter 59*.
`CCOc1ccc(/C=C/[N+](=O)[O-])c2ccccc12` gave HIF-2a inh 89*, TWEAK-Fn14 inh -12, iPSC survival up -2, CF NFkB inh 7, KKLEB tox -23, HIF-2a conf 39 and HIF-1a counter 105*.
CCOc1ccc(-c2noc(CCC(=O)O)n2)cc1 was read as HIF-2a inh 75*, LGR2 antag -15, TWEAK-Fn14 inh 71*, iPSC survival up 2, CF NFkB inh -5, KKLEB tox -13, HIF-2a conf 81* and HIF-1a counter 69*.
Screening COc1ccc(N2CCN(CCNC(=O)c3ccc4c(c3)[nH]c(=S)n3c5ccccc5nc43)CC2)cc1 returned HIF-2a inh 31, LGR2 antag 0, TWEAK-Fn14 inh -32, iPSC survival up 0, CF NFkB inh -10, KKLEB tox -1 and Mdm2 MdmX conf 99*.
`C[C@H](CO)N1C[C@H](C)[C@@H](CN(C)Cc2ccc(Cl)c(Cl)c2)Oc2ccc(NS(=O)(=O)c3cccs3)cc2CC1=O` gave LGR2 antag 9.
`CCC(Sc1nc2n[nH]c(C)c2c(=N)n1-c1ccc(C)c(Cl)c1)C(=O)N1CCOCC1` (stereo not drawn) gave HIF-2a inh 41*, TWEAK-Fn14 inh 6, iPSC survival up -1, CF NFkB inh 9, KKLEB tox -16, HIF-2a conf 10 and HIF-1a counter 70*.
`C[C@H]1CN([C@@H](C)CO)C(=O)c2cc(-c3cccc(F)c3)cnc2O[C@@H]1CN(C)C(=O)C1CCC1` gave LGR2 antag -9.
Screening Cc1cc2nc(-c3ccc(SCc4ccc(C(=O)O)cc4)nc3)[nH]c2cc1C returned HIF-2a inh -188, LGR2 antag -41, TWEAK-Fn14 inh 22, iPSC survival up 0, CF NFkB inh -9 and KKLEB tox 6.
Screening C[C@H](CO)N1C[C@H](C)[C@@H](CN(C)Cc2ccc(C(=O)O)cc2)Oc2ccc(NC(=O)C3CC3)cc2C1=O returned LGR2 antag 1.
For Cc1ccc(-c2cnc3c(c2)C(=O)N([C@@H](C)CO)C[C@H](C)[C@@H](CN(C)Cc2ccccc2C(=O)O)O3)cc1 the results were LGR2 antag 8.
For COc1ccccc1-[n+]1c(C)cc(/C=C2\Sc3ccccc3N2C)cc1C the results were HIF-2a inh 57*, LGR2 antag inconclusive, TWEAK-Fn14 inh 89*, iPSC survival up -1, CF NFkB inh -32, KKLEB tox -43 and Mdm2 MdmX conf 103*.
